Among the data in PubChem BioAssay AID620 (Sanford-Burnham Center for Chemical Genomics, 2007) are cytotoxicity values, retold here.

The whole screen tested about 87,000 compounds, of which about 360 (0.41%) were called active. Cut-off read from the data, not from the text of the source: active = cytotoxicity above about 50%; inactive = the rest. Shown is part of a subset that was picked to be rich in actives.

The test is described as follows: cytotoxicity in HT1080 fibrosarcoma cells, cell-based, fluorescence readout (AID 620).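 Note: cells exposed to compound overnight then 4 h with Alamar Blue; 0% = vehicle DMSO and 100% = killing control.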 To be noted: HT1080 viability, at 10 µM, hits give high values.
With `Cc1nn(Cc2ccc(F)cc2)c(C)c1NC(=O)c1cnn2c1NC(c1cccs1)CC2C(F)(F)F` (configuration not stated), the cytotoxicity was 11% (inactive). To `CCN1C(=O)/C(=C2\C=Cc3ccccc3N2CC)OC1=S` belongs 5.1% (inactive); to `CCOC(=O)C1CCN(C(=O)CCCN2C(=O)c3ccccc3C2=O)CC1`, 5% (inactive); to `Cc1ccc(Oc2ccc(S(=O)(=O)N3CCOCC3)cc2C(N)=O)c(-n2nc3ccccc3n2)c1`, 53.4% (active). To `CCOC(=O)N1CCN(C(=O)c2ccc3c(c2)sc2nc(-c4ccccc4)cn23)CC1` belongs 0.3% (inactive); to `c1ccc(OCCOCCN2CCOCC2)cc1`, -2.8% (inactive). In the case of `Cc1cc(=O)oc(C)c1C(=O)N1CCN(c2ccc(F)cc2)CC1` it was 5.9% (inactive); in that of `CCOC(=O)c1[nH]c(C)c(C(=O)c2cc(F)ccc2F)c1C`, 57.2% (active). As to `CCn1ncc(C2=NOC(C(=O)NCC(C)C)C2)c1C` (configuration not stated), the cytotoxicity was 1.4% (inactive). Consider `O=c1c2ccccc2c(C=NC2CCS(=O)(=O)C2)c(O)n1-c1ccccc1` (configuration not stated), for which the cytotoxicity is -6.8% (inactive). To `Cc1cc(C(=O)OCC(=O)NCc2ccco2)c(C)n1-c1ccc(F)cc1` belongs 63.7% (active); to `COc1ccc(OCCCC(=O)Nc2nncs2)cc1`, 8.3% (inactive). In the case of `CCn1ncc(C2=NOC(C(=O)NCc3ccc(OC)cc3)C2)c1C` (configuration not stated) it was 2% (inactive). In the case of `CSc1nc2ccc(S(=O)(=O)N(C)C)cc2s1` it was -0.9% (inactive).

With `COc1ccccc1NS(=O)(=O)c1cccs1`, the cytotoxicity was 8.9% (inactive). As to `O=C(Nc1ccccc1N1CCN(C(=O)c2ccc(Cl)cc2)CC1)c1cc2ccccc2o1`, the cytotoxicity was 1.6% (inactive). For the molecule `CCCCN(C(=O)CNC(=O)c1ccco1)C(C(=O)NC1CCCCC1)c1ccc(OC)cc1OC` (configuration not stated), the cytotoxicity was -14.5% (inactive).

Take `CCCCOc1ccccc1NC(=O)Cn1c(-c2nonc2N)nc2ccccc21`: the cytotoxicity was 24.5% (inactive). In the case of `COc1ccccc1N1CCN(c2ncnc3c2oc2ccccc23)CC1` it was -2.5% (inactive); in that of `CCOCC(=O)Nc1nnc(COc2ccc(Cl)cc2)s1`, 17.8% (inactive). In the case of `COc1ccc(NS(=O)(=O)c2cc(OC)ccc2NC(=O)c2cc(C)oc2C)cc1` it was 54% (active). To `CC(C)CC(C(=O)NC1CCCC1)N(Cc1cccs1)C(=O)c1snc(C(N)=O)c1N` (configuration not stated) belongs -7.5% (inactive); to `O=C(CCN1C(=O)C2C3C=CC(C3)C2C1=O)N1CCN(c2ccc(F)cc2)CC1` (configuration not stated), 0.6% (inactive).

In the case of `Cc1cc(F)c(F)c(C(=O)N2CCN(C)CC2)c1Cl`, the cytotoxicity was 6.8% (inactive). In the case of `Brc1ccc(-c2cn3c(n2)CCc2ccc4cccnc4c2-3)cc1` it was 53.1% (active). Turning to `COc1ccc2c(c1)sc1nc(-c3ccccc3)cn12`, the cytotoxicity was 75.6% (active). In the case of `COc1ccc(CCNS(=O)(=O)c2ccc3c(c2)oc(=O)n3C)cc1OC` it was 3.2% (inactive); in that of `CCOc1ccc(N2C(=O)CSC23CCCCC3)cc1`, -10.8% (inactive); in that of `COc1ccc(C2=Nn3c(nnc3-c3ccccc3)SC2)cc1OC`, 11.6% (inactive). In the case of `Cc1ccccc1C(NC(N)=O)c1ccccc1` (configuration not stated) it was 0.3% (inactive).

On to `NS(=O)(=O)c1ccc(CCNc2nc(CN3CCCCC3)nc3sc4c(c23)CCC4)cc1`, for which the cytotoxicity was 28.3% (inactive).

As to `COc1ccc(CNC(=O)C2CC(c3ccc(F)cc3)=NO2)cc1` (configuration not stated), the cytotoxicity was 3.2% (inactive). As for `CC1=C(C(=O)OCc2ccccc2)C(c2ccccc2OC(=O)c2ccc(I)cc2)NC(=O)N1CCCC(=O)O` (configuration not stated), the cytotoxicity is -5.3% (inactive). In the case of `CCC(C)(C)NC(=O)CN(C(=O)CCC(=O)Nc1cc(C)ccn1)c1ccc2c(c1)OCO2` it was -1.1% (inactive). Take `CCOc1ccc(Nc2cc(C)nc(-n3nc(C)cc3C)n2)cc1`: the cytotoxicity is 50.6% (active). In the case of `COc1nc(NCc2ccco2)nc(N2CCC(C)CC2)n1` it was -3.4% (inactive). To `Cc1nn(-c2ccc(F)cc2)c2sc(C(=O)N3CCCCCC3)cc12` belongs -14% (inactive); to `O=C(Nc1ccc(CN2CCOCC2)cc1)c1cc2ccccc2o1`, 8.9% (inactive); to `Oc1ccc(-c2csc(-c3ccccc3)n2)cc1O`, 15.6% (inactive). In the case of `Nc1c(C(=O)NCc2ccc3c(c2)OCO3)c2nc3ccccc3nc2n1CCCN1CCOCC1` it was 52.9% (active); in that of `CCSc1nnc(NC(=O)CSc2nccn2-c2cccc(C)c2C)s1`, -8.3% (inactive); in that of `CCOc1ccc(OCc2ccc(C(=O)Nc3cccnc3)o2)cc1`, -3.1% (inactive).

As for `O=C(NCc1ccc2c(c1)OCO2)c1nn(-c2ccccc2)c(=O)c2ccccc12`, the cytotoxicity was -4.7% (inactive). As to `N#CCSc1nnc(Cc2cccs2)n1C1CCCCC1`, the cytotoxicity is 11.1% (inactive). In the case of `CN(C)CCNC(=O)c1coc(=O)c(Br)c1` it was -5.5% (inactive). To `CC1=CC(C)(C)N(S(=O)(=O)c2ccc(C)cc2)c2ccccc21` belongs 64.3% (active); to `CCOC(=O)N1CCN(C(=O)c2cccn3c(=O)c4sccc4nc23)CC1`, -2.4% (inactive). Regarding `Cc1ccccc1-n1cnc2cc(NCc3cccs3)ccc21`, the cytotoxicity was 33.7% (inactive). To `O=C(Cc1ccc(Br)cc1)OCC(=O)c1ccc2c(c1)OCCO2` belongs -6.8% (inactive). In the case of `COc1ccc(OC)c(-n2nnnc2SCC(=O)Nc2ccc(C(=O)N3CCCCC3)cc2)c1` it was -11.6% (inactive). Take `Cn1c(SCC(=O)Nc2ccc3c(c2)OCO3)nnc1-c1cnccn1`: the cytotoxicity was 13.4% (inactive). To `COC(=O)C1=C(C)C(c2ccc(OC)cc2OC)NC(=O)N1` (configuration not stated) belongs 2.9% (inactive). To `COc1ccccc1NC(=O)N1CCC(c2nc3cc(C)c(C)cc3[nH]2)CC1` belongs 72.8% (active); to `CC(=O)N1CCn2c3c(c(=O)c4cc(C)ccc42)CCC31` (configuration not stated), -5.9% (inactive). To `COC(=O)C1=C(C)N(CCc2ccccc2)C(=O)C1(NS(=O)(=O)c1ccc(NC(C)=O)cc1)C(F)(F)F` (configuration not stated) belongs -19.4% (inactive).

On to `Cc1nn(C)c(C)c1NC(=O)c1ccnn1C`, for which the cytotoxicity is -16.7% (inactive). In the case of `CCOc1ccc(C(=O)Cc2ccc3oc(C(=O)O)cc3c2)c(O)c1` it was -8.8% (inactive). With `Oc1ccc(-c2nc(-c3ccc(O)c(O)c3)cs2)cc1`, the cytotoxicity is 61.2% (active). As for `Cn1cc(/C=N/n2cnc3sc4c(c3c2=O)CCCC4)c2ccccc21`, the cytotoxicity is -0.6% (inactive). To `Cn1c(/C=C/c2ccc([N+](=O)[O-])o2)nc2ccccc2c1=O` belongs 85.1% (active).

In the case of `CC(=O)Nc1ccc2c(c1)nc(CN1CCCC1)n2C`, the cytotoxicity is -8.7% (inactive). In the case of `COCCn1nnnc1CN(Cc1ccco1)Cc1cc2cc3c(cc2[nH]c1=O)OCO3`, the cytotoxicity is -10.7% (inactive).

For `COc1ccc(C(=O)C(CN2CCOCC2)c2ccccc2)cc1` (configuration not stated), the cytotoxicity was 27% (inactive). In the case of `CCn1ncc(C2=NOC(C(=O)NCc3ccccc3)C2)c1C` (configuration not stated) it was 53.9% (active); in that of `COc1ccc(CN(Cc2cccnc2)S(=O)(=O)c2ccc(-n3cnnn3)c(C)c2)cc1OC`, -6.9% (inactive); in that of `CCOc1ccc(NC(=O)N2CCC(NC(=O)c3ccco3)CC2)cc1`, 4.5% (inactive). In the case of `COCCNC(=O)COC(=O)/C=C/c1c(C)nn(Cc2ccc(Cl)cc2Cl)c1Cl` it was 5.2% (inactive); in that of `CC1=CC(=O)C=C(C)C1=NOS(=O)(=O)c1ccccc1`, 51.3% (active). To `O=C(CSc1nc2ccccc2o1)c1ccccc1` belongs -3.2% (inactive). Regarding `Cn1c(=O)c2c(-c3ccccc3)n(-c3ccccc3O)cc2n(C)c1=O`, the cytotoxicity is 35.8% (inactive). In the case of `O=C1C(=O)c2ccc(-c3ccccc3)cc2-c2ccccc21` it was 47.5% (inactive). To `CCn1cc(C(=O)O)c(=O)c2cnc(N3CCN(C(=O)Nc4cccc5ccccc45)CC3)nc21` belongs -1.8% (inactive). Turning to `COC(=O)C1=C(C)NC2=C(C(=O)CC(c3cccs3)C2)C1c1ccsc1` (configuration not stated), the cytotoxicity is 16.3% (inactive). To `CCNc1nc(NCC)nc(N2CC(=O)N(CC(=O)OCC)C2=N)n1` belongs 4.9% (inactive); to `Cc1cc(C(=O)CNCc2ccco2)c(C)n1-c1ccc(F)cc1`, 2.4% (inactive); to `CCOC(=O)c1[nH]c2c(c1C)C(=O)CC(c1ccco1)C2` (configuration not stated), 66% (active). To `COc1ccc(CS(=O)(=O)/C(Cl)=C(/Cl)C(=O)Nc2ccc(OC)nc2)cc1` belongs 63.1% (active); to `COCCNC(=O)c1cc2c(=O)n3cccc(C)c3nc2n(Cc2ccncc2)c1=N`, 17.6% (inactive); to `CSc1nc(C)c2cc(C)oc2n1`, 10.3% (inactive).

`O=c1c2cc(Br)ccc2nc2n1CCCCC2`: the cytotoxicity was -8.5% (inactive). To `COc1cc(C(=O)N2CCN(C(=O)c3ccccc3)CC2)cc(OC)c1OC` belongs -2.8% (inactive). To `CCOC(=O)c1c(NC(=O)CN(C)C)sc(C(=O)N(CC)CC)c1C` belongs 25.3% (inactive). On to `Cn1nnnc1Sc1ncnc2scc(-c3ccc(F)cc3)c12`, for which the cytotoxicity is 20% (inactive). In the case of `c1ccc(Nc2ccccn2)cc1`, the cytotoxicity was -6.8% (inactive). To `Cc1nn(C)cc1C1C2=C(CC(C)(C)CC2=O)OC2=C1C(=O)CC(C)(C)C2` belongs 14.2% (inactive); to `COC(=O)[C@@]1(Cc2ccccc2)[C@H]2c3cc(C(=O)N(C)C)n(Cc4ccc(S(C)(=O)=O)cc4)c3C[C@H]2CN1C(=O)c1ccccc1`, 2.9% (inactive).

In the case of `O=C(Nc1ccc(N2CCCC2)c(Cl)c1)c1ccc(Br)o1`, the cytotoxicity was 12.7% (inactive). As for `Cc1ccccc1-n1c(SCC(=O)N2CCN(c3ccccc3)CC2)nnc1-c1ccncc1`, the cytotoxicity is -3.7% (inactive). In the case of `CN(C)c1ccc(C(=O)c2ccc(N(C)C)c3ccccc23)cc1` it was 69.6% (active); in that of `COc1ccccc1OCCn1cc(C#N)c2ccccc21`, -3.5% (inactive); in that of `N#CC1=C(N)Oc2cc(N)ccc2C1c1ccc(F)cc1` (configuration not stated), -0.8% (inactive). In the case of `O=C(NCc1ccco1)C1CCC(CNS(=O)(=O)c2cccc3cccnc23)CC1` (configuration not stated) it was -8.6% (inactive).

Turning to `COc1ccc(CC(=O)N2CCCc3ccccc32)cc1`, the cytotoxicity is -11% (inactive).

On to `O=C(Cn1c(CC(=O)N2CCCC2)nc2ccccc21)NCc1ccccc1`, for which the cytotoxicity is 3% (inactive).

For `Cc1cc(C(=O)COc2cccc(-n3cnnn3)c2)c(C)n1-c1ccccc1`, the cytotoxicity is 27% (inactive). Regarding `CCOC(=O)CSc1nc(-c2ccccc2)cc(C(F)(F)F)n1`, the cytotoxicity was -7.2% (inactive). To `CN(C)CC(C(=O)c1ccccc1)c1ccccc1` (configuration not stated) belongs 57.7% (active).
